Test results taken from PubChem BioAssay (NCI).
This is part of a sample that, as a whole, favours compounds with a hit. Of some 83,000 tested, about 20% had one in any assay.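 How to read the values: 0–100, growth inhibition (40 = 60% inhibited); 0, no net growth; -100 to 0, cell death (-40 = 40% of starting cells died; -100 = all dead).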 The source made the active and inactive calls. The calls were made as follows: active = growth percent below 10; inactive = the rest.

Assays:
Assay in all cases: NCI-60 one-dose screen, 48 h (100 = growth as untreated, 0 = no growth, -100 = all killed)
Conditions in all cases: 10 µM unless noted
SR leukemia = test system: SR leukemia
RPMI-8226 leukemia = test system: RPMI-8226 leukemia
OVCAR-8 ovarian = test system: OVCAR-8 ovarian
OVCAR-5 ovarian = test system: OVCAR-5 ovarian
OVCAR-4 ovarian = test system: OVCAR-4 ovarian
SK-OV-3 ovarian = test system: SK-OV-3 ovarian
IGROV1 ovarian = test system: IGROV1 ovarian
OVCAR-3 ovarian = test system: OVCAR-3 ovarian
HS 578T breast = test system: HS 578T breast
NCI/ADR-RES ovarian = test system: NCI/ADR-RES ovarian

Measured: growth

O=C1C(Cl)=C(Nc2ccccc2)C(=O)c2ccccc21
inactive: OVCAR-5 ovarian 75.7% | SK-OV-3 ovarian 75.1% | HS 578T breast 54%
active: SR leukemia -21% | RPMI-8226 leukemia -7.02% | OVCAR-8 ovarian -32.1% | OVCAR-4 ovarian -96.9% | IGROV1 ovarian -77.6% | OVCAR-3 ovarian -96.7% | NCI/ADR-RES ovarian -15.2%

COC12C=C/C(=C(/C(=O)OCc3csc(SC)n3)C(=O)CCCCCCCCC3(OC)C=C/C(=C(/C(=O)OCc4cnc(SC)s4)C(=O)CCCCCCCC1)O3)O2 (stereo not drawn)
inactive: OVCAR-8 ovarian 27% | OVCAR-5 ovarian 60% | OVCAR-4 ovarian 38.8% | SK-OV-3 ovarian 87.8% | IGROV1 ovarian 21% | HS 578T breast 57.2% | NCI/ADR-RES ovarian 81.3%
active: SR leukemia 1.64% | RPMI-8226 leukemia 1.53%

C=CN(C(=O)N1CCN(c2cc3c(cc2F)c(=O)c(C(=O)O)cn3C2CC2)CC1)c1nc(-c2ccc(Cl)cc2)cs1
inactive: SR leukemia 33.2% | RPMI-8226 leukemia 15.9% | OVCAR-8 ovarian 67.3% | OVCAR-5 ovarian 85.7% | OVCAR-4 ovarian 78.4% | SK-OV-3 ovarian 74.7% | IGROV1 ovarian 21.4% | OVCAR-3 ovarian 53.9% | HS 578T breast 54.3% | NCI/ADR-RES ovarian 90.6%

COc1cc(N2C(=O)[C@H](Cl)C2c2ccc(SC)cc2)cc(OC)c1OC (stereo partly drawn)
active: SR leukemia 1.95% | RPMI-8226 leukemia 3.63% | OVCAR-8 ovarian 8.62% | OVCAR-3 ovarian 3.77% | NCI/ADR-RES ovarian -0.874%
inactive: OVCAR-5 ovarian 70% | OVCAR-4 ovarian 48% | SK-OV-3 ovarian 20.4% | IGROV1 ovarian 27.8% | HS 578T breast 25.1%

COc1ccc(C(c2cc(OC)c(OC)c(OC)c2)N2CCCCC2)cc1 (stereo not drawn)
inactive: SR leukemia 18.5% | RPMI-8226 leukemia 51.2% | OVCAR-8 ovarian 50.1% | OVCAR-5 ovarian 69.6% | OVCAR-4 ovarian 69.2% | SK-OV-3 ovarian 16.7% | IGROV1 ovarian 47.1% | HS 578T breast 16.6% | NCI/ADR-RES ovarian 24%
active: OVCAR-3 ovarian 8.29%

C=CC(CC(c1ccccc1)(c1ccccc1)c1ccccc1)N(CC)CC (stereo not drawn)
active: SR leukemia -6.97%
inactive: RPMI-8226 leukemia 38.2% | OVCAR-8 ovarian 94% | OVCAR-5 ovarian 72.5% | OVCAR-4 ovarian 67.5% | SK-OV-3 ovarian 72.5% | IGROV1 ovarian 77% | OVCAR-3 ovarian 70.1% | HS 578T breast 82.1% | NCI/ADR-RES ovarian 66.1%

O=c1cc(CP(=O)(O)O)c2cc(O)c(-c3ccccc3)cc2o1
inactive: SR leukemia 95.2% | RPMI-8226 leukemia 99.2% | OVCAR-8 ovarian 101% | OVCAR-5 ovarian 101% | OVCAR-4 ovarian 98.5% | SK-OV-3 ovarian 102% | IGROV1 ovarian 104% | OVCAR-3 ovarian 108% | HS 578T breast 101% | NCI/ADR-RES ovarian 102%

COc1ccc2c(c1)oc1c(C)c3c(c(C)c12)C(=O)N(CCOS(C)(=O)=O)C3=O
inactive: SR leukemia 65.8% | RPMI-8226 leukemia 94% | OVCAR-8 ovarian 103% | OVCAR-5 ovarian 91.6% | OVCAR-4 ovarian 100% | SK-OV-3 ovarian 120% | IGROV1 ovarian 88.4% | OVCAR-3 ovarian 118% | HS 578T breast 109% | NCI/ADR-RES ovarian 97.7%

CSc1nc2ccc(C)cc2cc1/C=C1/C=C(c2ccccc2)NC1=O
inactive: SR leukemia 10.1% | RPMI-8226 leukemia 57.3% | OVCAR-8 ovarian 55.5% | OVCAR-5 ovarian 63.9% | SK-OV-3 ovarian 76.2% | IGROV1 ovarian 25.6% | HS 578T breast 28.9% | NCI/ADR-RES ovarian 51.6%
active: OVCAR-4 ovarian -51.9% | OVCAR-3 ovarian 6.24%

CNC(=O)NCC1OC(n2cnc3c(NC(=O)Nc4ccccc4)ncnc32)C2OC(=O)CC12 (stereo not drawn)
inactive: SR leukemia 90.3% | RPMI-8226 leukemia 105% | OVCAR-8 ovarian 96.4% | OVCAR-5 ovarian 96.8% | OVCAR-4 ovarian 106% | SK-OV-3 ovarian 102% | IGROV1 ovarian 92.3% | OVCAR-3 ovarian 91.7% | HS 578T breast 105% | NCI/ADR-RES ovarian 96.8%

CC(=O)N1N=C(c2ccc(Nc3nc(Nc4ccc(F)cc4)nc(Nc4ccc(F)cc4)n3)cc2)CC1c1ccc(N(C)C)cc1 (stereo not drawn)
active: SR leukemia -4.86% | RPMI-8226 leukemia 4.52%
inactive: OVCAR-8 ovarian 27.6% | OVCAR-5 ovarian 78.4% | OVCAR-4 ovarian 62.2% | SK-OV-3 ovarian 90.6% | IGROV1 ovarian 48% | OVCAR-3 ovarian 69.5% | HS 578T breast 62.9% | NCI/ADR-RES ovarian 27.5%

CN(C)Cc1cc(C(C)(C)C)cc(Br)c1O
inactive: SR leukemia 107% | RPMI-8226 leukemia 96.9% | OVCAR-8 ovarian 106% | OVCAR-5 ovarian 107% | OVCAR-4 ovarian 102% | SK-OV-3 ovarian 97.4% | IGROV1 ovarian 108% | OVCAR-3 ovarian 114% | HS 578T breast 30.7% | NCI/ADR-RES ovarian 106%

O=C(/C=C/c1ccccc1)c1ccc(-n2cc(CN3CCN(c4cc5c(cc4F)c(=O)c(C(=O)O)cn5C4CC4)CC3)nn2)cc1
active: RPMI-8226 leukemia -0.509%
inactive: SR leukemia 24.1% | OVCAR-8 ovarian 62% | OVCAR-5 ovarian 92.2% | OVCAR-4 ovarian 89.7% | SK-OV-3 ovarian 80% | IGROV1 ovarian 84% | OVCAR-3 ovarian 91.5% | HS 578T breast 67.4% | NCI/ADR-RES ovarian 87%

Cc1cccc(NC(=O)Cn2cc(CN3CCN(c4ccnc5cc(Cl)ccc45)CC3)nn2)c1
inactive: SR leukemia 78% | RPMI-8226 leukemia 63.7% | OVCAR-8 ovarian 92.7% | OVCAR-5 ovarian 96.8% | OVCAR-4 ovarian 78.1% | SK-OV-3 ovarian 76.6% | IGROV1 ovarian 89.1% | OVCAR-3 ovarian 91.1% | HS 578T breast 85.1% | NCI/ADR-RES ovarian 91.3%

CN(C)CCCn1c2c(c3ccncc3c1=O)C(=O)c1ccccc1-2
inactive: SK-OV-3 ovarian 34.8% | HS 578T breast 19.8%
active: SR leukemia -26% | RPMI-8226 leukemia -22.7% | OVCAR-8 ovarian 0.796% | OVCAR-5 ovarian 0.243% | OVCAR-4 ovarian -8.01% | IGROV1 ovarian 0.297% | OVCAR-3 ovarian -12.3% | NCI/ADR-RES ovarian -23.5%

CNC(=O)c1cc(Oc2ccc3c(c2)sc2nc(-c4cc(C(F)(F)F)cc(C(F)(F)F)c4)cn23)ccn1
inactive: SR leukemia 34% | RPMI-8226 leukemia 50.1% | OVCAR-8 ovarian 36.1% | OVCAR-5 ovarian 91.4% | OVCAR-4 ovarian 24.8% | SK-OV-3 ovarian 46.7% | IGROV1 ovarian 74.1% | OVCAR-3 ovarian 68.3% | HS 578T breast 49.4% | NCI/ADR-RES ovarian 68.3%

CCOC(=O)c1cn2ncnc(Oc3ccc(NC(=O)NC4CC4)c(Cl)c3)c2c1C
inactive: SR leukemia 77.5% | RPMI-8226 leukemia 61.3% | OVCAR-8 ovarian 98.6% | OVCAR-5 ovarian 108% | OVCAR-4 ovarian 53.2% | SK-OV-3 ovarian 111% | IGROV1 ovarian 87.6% | OVCAR-3 ovarian 107% | HS 578T breast 100% | NCI/ADR-RES ovarian 90.3%

COc1ccc(CNc2ccc3nc(NC(=O)CN4CCCCCC4)sc3c2)cc1
inactive: SR leukemia 93.5% | RPMI-8226 leukemia 55.6% | OVCAR-8 ovarian 87.8% | OVCAR-5 ovarian 95.5% | OVCAR-4 ovarian 62.3% | SK-OV-3 ovarian 103% | IGROV1 ovarian 107% | HS 578T breast 115% | NCI/ADR-RES ovarian 82.9%

CC(=O)c1sc(-c2ccc(F)cc2)cc1O
inactive: SR leukemia 82.6% | RPMI-8226 leukemia 105% | OVCAR-8 ovarian 104% | OVCAR-5 ovarian 111% | OVCAR-4 ovarian 79.5% | SK-OV-3 ovarian 102% | IGROV1 ovarian 115% | OVCAR-3 ovarian 109% | HS 578T breast 117% | NCI/ADR-RES ovarian 106%

COc1cc2ncnc(Nc3ccc(F)c(Cl)c3)c2cc1OCC(=O)N1CCOCC1
inactive: SR leukemia 89.3% | RPMI-8226 leukemia 91% | OVCAR-8 ovarian 87.2% | OVCAR-5 ovarian 74.1% | OVCAR-4 ovarian 82.7% | SK-OV-3 ovarian 17.4% | IGROV1 ovarian 45.6% | OVCAR-3 ovarian 79.7% | HS 578T breast 96.7% | NCI/ADR-RES ovarian 81.9%

CC1=C(Cl)C(=O)c2cc(C)ccc2C1=O
inactive: SR leukemia 89.3% | RPMI-8226 leukemia 99.6% | OVCAR-8 ovarian 92.4% | OVCAR-5 ovarian 107% | OVCAR-4 ovarian 103% | SK-OV-3 ovarian 105% | IGROV1 ovarian 103% | OVCAR-3 ovarian 105% | HS 578T breast 104% | NCI/ADR-RES ovarian 105%

COc1ccc(C(=O)C/C(=C\c2ccc(O)c(OC)c2)C(=O)NN)cc1
inactive: SR leukemia 26.9% | RPMI-8226 leukemia 80.3% | OVCAR-8 ovarian 80.7% | OVCAR-5 ovarian 105% | OVCAR-4 ovarian 101% | SK-OV-3 ovarian 79.9% | IGROV1 ovarian 82.6% | OVCAR-3 ovarian 87.6% | HS 578T breast 101% | NCI/ADR-RES ovarian 74.8%

COc1cc(/C=C2\C(=O)N(CCCOc3cc(O)c4c(=O)cc(-c5ccccc5)oc4c3)c3ccccc32)cc(OC)c1O
inactive: SR leukemia 31.9% | RPMI-8226 leukemia 86.7% | OVCAR-8 ovarian 84.7% | OVCAR-5 ovarian 110% | OVCAR-4 ovarian 83.6% | SK-OV-3 ovarian 91.6% | IGROV1 ovarian 77.2% | OVCAR-3 ovarian 44.5% | HS 578T breast 70.4% | NCI/ADR-RES ovarian 64%

COc1cc2c(c(OC)c1OC)C(=O)CC(c1cccc(C(=O)Nc3ccc(C#N)cc3)c1)O2 (stereo not drawn)
inactive: SR leukemia 41.2% | RPMI-8226 leukemia 29.7% | OVCAR-8 ovarian 42.9% | OVCAR-5 ovarian 102% | OVCAR-4 ovarian 55.2% | SK-OV-3 ovarian 104% | IGROV1 ovarian 88.5% | OVCAR-3 ovarian 74.5% | HS 578T breast 92.4% | NCI/ADR-RES ovarian 52.4%

C=C(C)[C@@H]1CC[C@]2(COC3CCCCO3)CC[C@]3(C)[C@H](CC[C@@H]4[C@@]5(C)C=C(C=O)C(=O)C(C)(C)[C@@H]5CC[C@]43C)[C@@H]12 (stereo partly drawn)
active: SR leukemia -5.54% | RPMI-8226 leukemia -6.13% | OVCAR-8 ovarian -39.2% | OVCAR-5 ovarian -19% | OVCAR-4 ovarian -34.7% | SK-OV-3 ovarian -40% | IGROV1 ovarian -64.8% | OVCAR-3 ovarian -65.1% | HS 578T breast -24.3% | NCI/ADR-RES ovarian 1.89%

O=c1cc(CNc2cc(F)cc(F)c2)c2ccc(I)cc2[nH]1
inactive: RPMI-8226 leukemia 15.8% | OVCAR-8 ovarian 53.5% | OVCAR-5 ovarian 64.3% | OVCAR-4 ovarian 60.2% | SK-OV-3 ovarian 39% | IGROV1 ovarian 45.9% | OVCAR-3 ovarian 11.2% | HS 578T breast 19.9% | NCI/ADR-RES ovarian 26.3%
active: SR leukemia -0.446%
